Screening data deposited in PubChem BioAssay by National Center for Advancing Translational Sciences (NCATS).
MCF10A rerep = induces DNA re-replication in MCF 10a normal breast cells. MCF 10A DNA re-replication, Hoechst nuclear intensity, 48 h. Potency, µM (highest dose often 46.1 µM), for inactives: top-dose activity, positive = re-replication, hits mostly activators. hit rate 2.9% among 350,000. AID 624296; also: potency is read from the fitted curve at half-maximal effect; % of control where 0% means no effect; nearly all actives have a fitted effect of over 50% in size
RORg inh = blocks mouse ROR gamma transcriptional activity | P51450 | Drosophila S2 Gal4-RORgamma UAS-luciferase reporter, 20 h | Potency, µM (titrated, usually from 53.6 µM), without a hit: top-dose activity change, negative = inhibition, actives largely listed as inhibitors | hit rate 5.4% among 310,000; also: potency is read from the fitted curve at half-maximal effect; % is scaled to controls: 0 for no effect and ±100 for the full control effect; nearly all actives have a fitted effect of over 60% in size
Target sequence (P51450 whole entry, looked up, the tested form may be a part): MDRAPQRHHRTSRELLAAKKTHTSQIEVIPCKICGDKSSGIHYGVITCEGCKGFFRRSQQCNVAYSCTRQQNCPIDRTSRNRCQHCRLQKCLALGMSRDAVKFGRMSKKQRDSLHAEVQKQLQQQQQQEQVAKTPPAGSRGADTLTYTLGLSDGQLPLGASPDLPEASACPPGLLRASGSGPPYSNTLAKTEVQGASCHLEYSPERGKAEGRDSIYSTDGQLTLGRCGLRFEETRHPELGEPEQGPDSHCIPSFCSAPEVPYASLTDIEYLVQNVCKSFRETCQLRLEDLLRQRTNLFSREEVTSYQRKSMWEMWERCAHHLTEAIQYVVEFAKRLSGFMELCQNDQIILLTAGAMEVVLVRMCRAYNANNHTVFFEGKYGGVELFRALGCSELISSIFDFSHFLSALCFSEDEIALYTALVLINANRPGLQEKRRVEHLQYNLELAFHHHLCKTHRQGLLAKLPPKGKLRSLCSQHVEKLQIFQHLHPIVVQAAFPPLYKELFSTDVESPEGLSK
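Stable Schneider cell line, Gal4 DNA-binding domain fused to ROR gamma, UAS-luciferase. Cmpd 1 hr RT → CuSO4 700 uM final → 20 hr RT → luciferase reagent 10 min → luminescence.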
Giardia kill = kills Giardia lamblia; Giardia lamblia trophozoite viability; activity change, % at 7.66 µM, hits read low; hit rate 0.15% among 340,000; in the data active = activity change below about -80%; inconclusive = between about -30% and that limit;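 also: parasites exposed to compound for two days anaerobically before the ATP read; % is scaled to controls: 0 for no effect and ±100 for the full control effect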
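Trophozoite viability was measured as ATP-dependent luminescence, read 15-30 min after reagent addition. Before that, parasites at 100 cells/well were exposed to compounds for 48 h, anaerobically, at 37 deg C.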
SW480 rerep = DNA re-replication induction in SW480 cells; SW480 DNA re-replication, Hoechst DNA content imaging, 48 h; Potency, µM (highest dose often 46.1 µM), without a hit: top-dose re-replication activation, actives largely listed as activators; hit rate 1.8% among 340,000; also: potency is read from the fitted curve at half-maximal effect; % of control where 0% means no effect; nearly all actives have a fitted effect of over 55% in size
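First, 250 cells per well were seeded. Next, compound or vehicle (23 nL) was pinned in, plates sat 48 hr at 37 C. Finally Hoechst was added for 40 min before fluorescence scanning.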
VP16 counter = counter-screen for ROR gamma inhibitors: Gal4-VP16 reporter; Drosophila S2 Gal4-VP16 UAS-luciferase, luminescence, 20 h; Potency, µM (series often up to 53.6 µM), for inactives: top-dose activity, negative = inhibition, hits mostly inhibitors; hit rate 3.5% among 310,000; AID 2546;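 also: Gal4-VP16 expression switched on by copper sulfate through the metallothionein promoter; potency is read from the fitted curve at half-maximal effect; % is scaled to controls: 0 for no effect and ±100 for the full control effect; nearly all actives have a fitted effect of over 50% in size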
BCR signal inh = blocks chronic active B-cell receptor signaling. ABC-DLBCL IkBa-CBG/CBR reporter, luminescence ratio, 4 h. Potency, µM (doses to about 46.1 µM), inactives show at the top dose activity change, negative = inhibition, usual class: inhibitors. hit rate 0.05% among 340,000; active = well fitted inhibition curve with a large enough effect in the signal ratio, with a control signal flat, not every such curve was filed as active; inconclusive = small, poorly fitted or top-dose-only effect, or effect the other way, or a change in a side signal; the % refers to the signal ratio;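 also: potency is read from the fitted curve at half-maximal effect; plate controls were basal doxycycline-induced cells for no effect and cells given 10 µM MG132 for full effect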
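Doxycycline induced both beetle luciferases in TMD8 lymphoma cells; IKK-driven degradation limits the IkappaBalpha-fused green signal, while red luminescence normalises for cell number and nonspecific effects. Compounds tested up to 46 uM, 4 hrs.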
The depositor's hits bear a star; ? = inconclusive; · = no result given; ! = not active in a repeat; [ ] = remark or other dose. Most compounds without a hit are left out; they make up all but 8.3% or so of the library. Unless noted, calls follow the shape of the dose curve; as a rule, active = well fitted curve in the direction sought with a large enough effect; inconclusive = small, poorly fitted or top-dose-only effect, or another doubt; inactive = no such curve, though single readings can be large; an effect the other way counts as inactive or inconclusive.

SMILES	MCF10A rerep	RORg inh	Giardia kill	SW480 rerep	VP16 counter	BCR signal inh
CN1C(=O)/C(=C/c2cccn2-c2ccc3ccccc3c2)C(=O)NC1=S	?	12.6µM*	-3.1	?	-87.6%	?
CCOC(=O)C1CCN(/C=C2/C(=O)NC(=S)N(c3ccccc3F)C2=O)CC1	-3.0%	9.4%	-1.4	-2.0%	5.2%	-0.1%
CCC(C)C(NC(=O)CCCNC(=O)CCC(=O)OC1O[C@H]2OC3(C)CC[C@H]4[C@H](C)CCC(C1C)C24OO3)C(=O)O (stereo not given in full)	·	-4.6%	·	·	1.8%	-6.6%
COCCCNC(=S)NCCCNc1nc2cc(C)cc(C)c2cc1C#N	?	6.31µM*	-5.9	21.5%	?	-5.9%
N#Cc1nn(-c2c(Cl)cc(C(F)(F)F)cc2Cl)c(N)c1S(=O)C(F)(F)F (stereo not given)	1.0%	?	·	-3.4%	20µM*	·
COc1ccc(S(=O)(=O)N2Cc3cnnn3-c3ccccc3C2C#N)cc1 (stereo not given)	-2.4%	·	-23.2	11.1%[9.22 µM]	·	·
C[N+](C)(C)CC1CCCc2ccccc2C1=O (stereo not given)	13µM*	·	8.3	15.6%	·	·
O=C(CN1CC=C(c2ccccc2)CC1)Nc1cc(Cl)ccc1Cl	18.4µM*	-28.0%	-21.7	8.5%	1.3%	-1.6%
CC/C(=N\Nc1ccccc1)c1c(O)n(C)c(=O)n(C)c1=O	13.8%	?	5.6	-2.6%	-8.3%	?
O=Cc1ccc(Cl)cc1Cl	·	-3.8%	·	·	8.1%	·
C[S@@](=O)CCCCN=C=S	·	3.16µM*	·	·	-11.4%	·
O=P(O)(O)CN1CCNCCN(CP(=O)(O)O)CCNCC1	24.9%	·	8.5	4.11µM*	·	·
O=C(CCN1CCN(CCO)CC1)N1c2ccccc2Sc2ccc(C(F)(F)F)cc21	?	43.0%	22.9	-11.6%	-4.2%	-7.9%
CCc1ccc(N2C(=O)NC(=O)/C(=C/c3cccn3CCOc3ccc(C(C)CC)cc3)C2=O)cc1 (stereo not given)	13µM*	0.794µM*	7.5	13µM*	?	?
C/C(=N\NC(=S)Nc1ccccc1)c1c(O)n(C)c(=O)n(C)c1=O	?	8.91µM*	6.8	1.6%	?	1.3%
COC(=O)C(Cc1ccc(N(CCCl)CCCl)cc1)N=Cc1ccccc1O (stereo not given)	11.6µM*	7.94µM*	3.6	1.03µM*	?	?
Cc1cc(C)n(-c2ccc(NN=C(C#N)C#N)cc2)n1	?	?	4.7	113.3%	10µM*	?
CCCCCc1ccc(C(=O)CCCC)c(=S)[nH]1	?	2.51µM*	9.5	?	-23.3%	?
CCN1C(=O)C(=C/C=C/c2ccco2)C(=O)N(CC)C1=S	0.0%	1.2%	5.5	5.0%	-27.8%	2.0%
O=C1CN=C(c2ccccc2)c2oc3ccc(Br)cc3c2N1	9.4%	1.4%	-12.5	-0.1%	-7.5%	?
CC(C)C[C@H]1CNC(=S)N1CC1CCN(CC2CCC(C(C)(C)C)CC2)CC1 (stereo not given in full)	?	·	-12.0	1.6%	·	·
Fc1ccc(C2=CCN(C(c3ccc(Cl)cc3)c3nnnn3Cc3ccccc3)CC2)cc1 (stereo not given)	3.5%	15.3%	16.1	17.2%	?	5.0%
COC(C)C(O)(C(=O)OC1=CCN2CC[C@H](O)[C@H]12)C(C)C (stereo not given in full)	·	-11.2%	·	·	2.0%	·
Cc1ccc(C(c2nnnn2Cc2ccccc2)N2CC=C(c3ccc(F)cc3)CC2)cc1 (stereo not given)	-0.3%	1.6%	-90.2*	2.4%	-16.2%	7.0%
OC(c1ccc(Cl)cc1)(c1cncnc1)c1ccccc1Cl (stereo not given)	·	24.3%	·	·	-1.3%	·
SMILES	MCF10A rerep	RORg inh	Giardia kill	SW480 rerep	VP16 counter	BCR signal inh
Cc1ccc(C(=O)Nc2nc3ccccc3[nH]2)cc1	?	2.51µM*	-92.5*	?	3.55µM*	?
CCCCNC(=O)OC(C)CNC(=O)Oc1cccc(C)c1 (stereo not given)	-3.6%	-8.5%	-5.4	0.7%	6.1%	?
Cc1onc(-c2ccccc2)c1C(=O)Nc1ccc(S(=O)(=O)N2CCCC2)cc1	1.0%	8.91µM*	-28.1	-10.9%	-24.7%	-0.5%
COC(=O)C1=C(c2ccccc2OCc2ccccc2)C[C@@H]2CC[C@H]1N2C(=O)NCCOc1ccc(OC)cc1	6.51µM*	·	-22.4	?	·	-12.4%
C=C(C)CSc1nnc([C@@H](N)Cc2c[nH]c3ccccc23)o1	4.4%	?	11.5	-0.7%	?	1.5%
CCCSP(=S)(OCC)Oc1ccc(Cl)cc1Cl (stereo not given)	·	7.9%	·	·	0.8%	·
Cc1ccccc1-c1cncnc1NCCc1cnc[nH]1	·	-30.5%	·	·	-7.4%	·
Cc1ccc(C)c(NP(=O)(Oc2ccccc2)Oc2ccccc2)c1	20.6µM*	-14.2%	?	-0.8%	-0.7%	-5.7%
COC(=O)C1=C(c2ccc(F)cc2OCc2ccccc2)C[C@@H]2CC[C@H]1N2C(=O)NCCN1CCOCC1	0.581µM*	·	12.3	?	·	-0.1%
NC(=O)c1ncn([C@@H]2O[C@H](CO)[C@@H](O)[C@H]2O)n1	1.8%	-25.9%	-4.5	?	-8.1%	?
COc1cc2c(c(OC)c1O)-c1ccc(OC)c(=O)cc1C(NC(=O)C(F)(F)F)CC2 (stereo not given)	?	·	-11.6	0.116µM*	·	·
Cl/C=C/CCl	·	-0.3%	·	·	-1.2%	·
COc1cc2c(cc1OC)-c1c3c(cc4c1[C@@H](C2)N(C)CC4)OCO3	?	?	0.4	?	12.6µM*	-18.1%
NCC(O)c1cccc(O)c1 (stereo not given)	-3.1%	39.0%	·	-4.0%	7.7%	·
O=[N+]([O-])c1cc(Cl)c2cccnc2c1O	2.59µM*	2.82µM*	-10.9	?	3.98µM*	11.2µM*
Cc1noc(C)c1CSCC(=O)Nc1ccc(C#N)c(Cl)c1	5.0%	·	-3.9	-22.1%	·	?
NC(=S)Nc1ccccc1	·	4.1%	·	·	5.6%	·
CCN(CC)c1ccc2c(cc1=O)[C@@H](NC)CCc1cc(OC)c(OC)c(OC)c1-2	1.3µM*	-6.8%	-4.0	1.03µM*	-6.6%	?
COC(=O)C1=C(c2ccc(F)cc2OCc2ccccc2)C[C@@H]2CC[C@H]1N2C(=O)NCc1cccc(OC)c1	24.6%	·	-0.1	14.2%	·	-8.5%
CCOC(=O)c1cc(CC)sc1/N=C/C1C(=O)NC(=S)NC1=O	-2.2%	-6.4%	-6.1	-1.2%	-2.4%	14.9%
Cc1cc(C(=O)Cn2nnc(-c3ccc(Cl)cc3)n2)c(C)n1-c1ccccc1	?	?	-17.1	-1.2%	22.4µM*	0.4%
CCC(=NC(C)c1ccccc1)c1c(O)n(C)c(=O)n(C)c1=O (stereo not given)	23.7%	?	-3.0	-9.7%	12.6µM*	?
